# Assay results reported in the supplement of paper PMC10037445.
# Whole data set: some 2,900 compounds, median “NF-kB SEAP reporter activity, fold change vs agonist alone” near 0.99, cut for the highest 2% near 2.6. The list comes from a sample in which the highest values are over-represented; it also holds similar structures and randomly drawn compounds.
# Experiments:
# RAW-Dual [1] = assay: NF-kB SEAP reporter activity, fold change vs agonist alone; higher = enhanced NF-kB activity
# In short: (§1)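 RAW-Dual macrophages (50,000 cells/well in DMEM, 384-well plates) received 50 nL of library stock by pin tool, then a PRR agonist 1 h later, and were kept at 37 °C, 5% CO2. After 20 hours, supernatant was read for IRF by QuantiLuc luminescence and for NF-κB by QuantiBlue absorbance at 620 nm. Reporter activity is fold change over agonist-alone wells. Cytotoxic wells had IncuCyte confluency below 70% of agonist controls in both mask sets.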
# RAW-Dual [2] = assay: NF-kB SEAP reporter activity, fold change vs agonist alone; cytotoxicity flag (confluency mask): not cytotoxic; higher = enhanced NF-kB activity
# In short: as §1
# RAW-Dual [3] = assay: NF-kB SEAP reporter activity, fold change vs agonist alone; cytotoxicity flag (confluency mask): cytotoxic (confluency <70% of control); higher = enhanced NF-kB activity
# In short: as §1
# [4] = library stock concentration (final ~1000-fold dilution): 10 mM, cytotoxicity flag (confluency mask): not cytotoxic, agonist: Imiquimod (TLR7) […]
# [5] = library stock concentration (final ~1000-fold dilution): 10 mM, cytotoxicity flag (confluency mask): not cytotoxic, agonist: MPLA (TLR4) […]
# [6] = agonist: ODN 1826 (TLR9) 0.5 ug/mL
# [7] = agonist: Pam2CSK4 (TLR2/6) 0.1 ug/mL
# [8] = agonist: Pam3CSK4 (TLR2/1) 0.1 ug/mL
# [9] = library stock concentration (final ~1000-fold dilution): 10 mM, cytotoxicity flag (confluency mask): cytotoxic (confluency <70% of control), agonist: MPLA (TLR4) […]
# [10] = library stock concentration (final ~1000-fold dilution): 10 mM, cytotoxicity flag (confluency mask): cytotoxic (confluency <70% of control), agonist: Imiquimod (TLR7) […]
smiles,measurement,setting,value
CC(C)(Cc1ccc2ccccc2c1)NCC(O)COc1cccc(Cl)c1C#N (stereo not drawn),NF-kB SEAP reporter activity,RAW-Dual [1]; [4],0.896
same,NF-kB SEAP reporter activity,RAW-Dual [1]; [5],0.972
CC(C)(Cc1ccc2ccccc2c1)NCC(O)COc1cccc(Cl)c1C#N (stereo not drawn) (library stock concentration (final ~1000-fold dilution): 10 mM),NF-kB SEAP reporter activity,RAW-Dual [2]; agonist: LPS (TLR4) 0.1 ug/mL,0.273
same,NF-kB SEAP reporter activity,RAW-Dual [2]; [6],0.962
same,NF-kB SEAP reporter activity,RAW-Dual [2]; [7],0.164
same,NF-kB SEAP reporter activity,RAW-Dual [2]; [8],1.03
CCCCCCCCCC(=O)NC(Cc1c[nH]c2ccccc12)C(=O)NC(CC(N)=O)C(=O)NC(CC(=O)O)C(=O)NC1C(=O)NCC(=O)NC(CCCN)C(=O)NC(CC(=O)O)C(=O)NC(C)C(=O)NC(CC(=O)O)C(=O)NCC(=O)NC(CO)C(=O)NC(C(C)CC(=O)O)C(=O)NC(CC(=O)c2ccccc2N)C(=O)OC1C (stereo not drawn) (library stock concentration (final ~1000-fold dilution): 10 mM),NF-kB SEAP reporter activity,RAW-Dual [2]; agonist: LPS (TLR4) 0.1 ug/mL,1.33
same,NF-kB SEAP reporter activity,RAW-Dual [2]; [6],1.01
same,NF-kB SEAP reporter activity,RAW-Dual [2]; [7],1.05
same,NF-kB SEAP reporter activity,RAW-Dual [2]; [8],1.19
CCCCCCCCCC(=O)NC(Cc1c[nH]c2ccccc12)C(=O)NC(CC(N)=O)C(=O)NC(CC(=O)O)C(=O)NC1C(=O)NCC(=O)NC(CCCN)C(=O)NC(CC(=O)O)C(=O)NC(C)C(=O)NC(CC(=O)O)C(=O)NCC(=O)NC(CO)C(=O)NC(C(C)CC(=O)O)C(=O)NC(CC(=O)c2ccccc2N)C(=O)OC1C (stereo not drawn),NF-kB SEAP reporter activity,RAW-Dual [1]; [4],0.826
same,NF-kB SEAP reporter activity,RAW-Dual [1]; [5],0.855
CC(=O)OC(CC=C(C)C)C1=CC(=O)c2c(O)ccc(O)c2C1=O (stereo not drawn) (library stock concentration (final ~1000-fold dilution): 2 mM),NF-kB SEAP reporter activity,RAW-Dual [2]; agonist: LPS (TLR4) 0.1 ug/mL,0.479
same,NF-kB SEAP reporter activity,RAW-Dual [2]; [6],0.647
same,NF-kB SEAP reporter activity,RAW-Dual [2]; [7],0.257
same,NF-kB SEAP reporter activity,RAW-Dual [2]; [8],0.408
CC(=O)OC(CC=C(C)C)C1=CC(=O)c2c(O)ccc(O)c2C1=O (stereo not drawn),NF-kB SEAP reporter activity,"RAW-Dual [1]; library stock concentration (final ~1000-fold dilution): 2 mM, cytotoxicity flag (confluency mask): not cytotoxic, agonist: Imiquimod (TLR7) […]",0.978
same,NF-kB SEAP reporter activity,"RAW-Dual [1]; library stock concentration (final ~1000-fold dilution): 2 mM, cytotoxicity flag (confluency mask): not cytotoxic, agonist: MPLA (TLR4) […]",0.978
O=c1cc(-c2ccccc2)oc2c1ccc1ccccc12 (library stock concentration (final ~1000-fold dilution): 10 mM),NF-kB SEAP reporter activity,RAW-Dual [2]; agonist: LPS (TLR4) 0.1 ug/mL,0.691
same,NF-kB SEAP reporter activity,RAW-Dual [2]; [6],0.933
same,NF-kB SEAP reporter activity,RAW-Dual [2]; [7],0.846
same,NF-kB SEAP reporter activity,RAW-Dual [2]; [8],0.982
O=c1cc(-c2ccccc2)oc2c1ccc1ccccc12,NF-kB SEAP reporter activity,RAW-Dual [1]; [5],1.2
C#CCNC1CCc2ccccc21 (stereo not drawn) (library stock concentration (final ~1000-fold dilution): 10 mM),NF-kB SEAP reporter activity,RAW-Dual [2]; agonist: LPS (TLR4) 0.1 ug/mL,1.06
same,NF-kB SEAP reporter activity,RAW-Dual [2]; [6],0.931
same,NF-kB SEAP reporter activity,RAW-Dual [2]; [7],1.04
same,NF-kB SEAP reporter activity,RAW-Dual [2]; [8],1.08
C#CCNC1CCc2ccccc21 (stereo not drawn),NF-kB SEAP reporter activity,RAW-Dual [1]; [4],0.916
same,NF-kB SEAP reporter activity,RAW-Dual [1]; [5],1.14
O=C1Nc2ccc(Cl)cc2C(C#CC2CC2)(C(F)(F)F)O1 (stereo not drawn),NF-kB SEAP reporter activity,RAW-Dual [1]; [9],0.748
O=C1Nc2ccc(Cl)cc2C(C#CC2CC2)(C(F)(F)F)O1 (stereo not drawn) (library stock concentration (final ~1000-fold dilution): 10 mM),NF-kB SEAP reporter activity,RAW-Dual [3]; agonist: LPS (TLR4) 0.1 ug/mL,0.632
same,NF-kB SEAP reporter activity,RAW-Dual [3]; [6],0.547
same,NF-kB SEAP reporter activity,RAW-Dual [3]; [7],0.614
same,NF-kB SEAP reporter activity,RAW-Dual [3]; [8],0.542
CCCC(NC1CCc2cc(F)cc(F)c2C1)C(=O)Nc1cn(C(C)(C)CNCC(C)(C)C)cn1 (stereo not drawn),NF-kB SEAP reporter activity,RAW-Dual [1]; [4],0.373
same,NF-kB SEAP reporter activity,RAW-Dual [1]; [5],0.669
CCCC(NC1CCc2cc(F)cc(F)c2C1)C(=O)Nc1cn(C(C)(C)CNCC(C)(C)C)cn1 (stereo not drawn) (library stock concentration (final ~1000-fold dilution): 10 mM),NF-kB SEAP reporter activity,RAW-Dual [2]; agonist: LPS (TLR4) 0.1 ug/mL,0.636
same,NF-kB SEAP reporter activity,RAW-Dual [2]; [6],0.316
same,NF-kB SEAP reporter activity,RAW-Dual [2]; [7],0.723
same,NF-kB SEAP reporter activity,RAW-Dual [2]; [8],0.298
CC(=O)NC(CC(C)C)C(=O)NC(CC(C)C)C(=O)NC(C=O)CCCNC(=N)N (stereo not drawn) (library stock concentration (final ~1000-fold dilution): 10 mM),NF-kB SEAP reporter activity,RAW-Dual [2]; agonist: LPS (TLR4) 0.1 ug/mL,1.01
same,NF-kB SEAP reporter activity,RAW-Dual [2]; [6],1.02
same,NF-kB SEAP reporter activity,RAW-Dual [2]; [7],1.08
same,NF-kB SEAP reporter activity,RAW-Dual [2]; [8],1.15
CC(=O)NC(CC(C)C)C(=O)NC(CC(C)C)C(=O)NC(C=O)CCCNC(=N)N (stereo not drawn),NF-kB SEAP reporter activity,RAW-Dual [1]; [4],0.983
same,NF-kB SEAP reporter activity,RAW-Dual [1]; [5],1.09
CN1C2=C3N=c4ccccc4=C3CCN2C(=O)c2ccccc21,NF-kB SEAP reporter activity,RAW-Dual [1]; [4],1.62
same,NF-kB SEAP reporter activity,RAW-Dual [1]; [5],1.83
CN1C2=C3N=c4ccccc4=C3CCN2C(=O)c2ccccc21 (library stock concentration (final ~1000-fold dilution): 10 mM),NF-kB SEAP reporter activity,RAW-Dual [2]; agonist: LPS (TLR4) 0.1 ug/mL,1.05
same,NF-kB SEAP reporter activity,RAW-Dual [2]; [6],0.339
same,NF-kB SEAP reporter activity,RAW-Dual [2]; [7],0.824
same,NF-kB SEAP reporter activity,RAW-Dual [2]; [8],1.1
Cc1cc2c(C(N)=O)cccc2n1-c1nc2c(c(NCc3ccccc3)n1)COCC2 (library stock concentration (final ~1000-fold dilution): 10 mM),NF-kB SEAP reporter activity,RAW-Dual [3]; agonist: LPS (TLR4) 0.1 ug/mL,0.298
same,NF-kB SEAP reporter activity,RAW-Dual [3]; [6],0.325
same,NF-kB SEAP reporter activity,RAW-Dual [3]; [7],0.0795
same,NF-kB SEAP reporter activity,RAW-Dual [3]; [8],0.159
Cc1cc2c(C(N)=O)cccc2n1-c1nc2c(c(NCc3ccccc3)n1)COCC2,NF-kB SEAP reporter activity,RAW-Dual [1]; [10],0.297
same,NF-kB SEAP reporter activity,RAW-Dual [1]; [9],0.302
CC(C)=CCC[C@](C)(O)[C@H]1CC[C@]2(C)[C@@H]3CCC4C(C)(C)[C@@H](O)CC[C@]4(C)[C@H]3C[C@@H](O)[C@@]12C (stereo partly drawn) (library stock concentration (final ~1000-fold dilution): 10 mM),NF-kB SEAP reporter activity,RAW-Dual [2]; agonist: LPS (TLR4) 0.1 ug/mL,1.41
same,NF-kB SEAP reporter activity,RAW-Dual [2]; [6],0.693
same,NF-kB SEAP reporter activity,RAW-Dual [2]; [7],0.848
same,NF-kB SEAP reporter activity,RAW-Dual [2]; [8],0.882
CC(C)=CCC[C@](C)(O)[C@H]1CC[C@]2(C)[C@@H]3CCC4C(C)(C)[C@@H](O)CC[C@]4(C)[C@H]3C[C@@H](O)[C@@]12C (stereo partly drawn),NF-kB SEAP reporter activity,RAW-Dual [1]; [4],0.934
same,NF-kB SEAP reporter activity,RAW-Dual [1]; [5],1.14
O=c1cc(-c2ccc(O)cc2)oc2c(C3OCC(O)C(O)C3O)c(O)c(C3OC(CO)C(O)C(O)C3O)c(O)c12 (stereo not drawn) (library stock concentration (final ~1000-fold dilution): 10 mM),NF-kB SEAP reporter activity,RAW-Dual [2]; agonist: LPS (TLR4) 0.1 ug/mL,1.45
same,NF-kB SEAP reporter activity,RAW-Dual [2]; [6],1.03
same,NF-kB SEAP reporter activity,RAW-Dual [2]; [7],1.08
same,NF-kB SEAP reporter activity,RAW-Dual [2]; [8],1.08
O=c1cc(-c2ccc(O)cc2)oc2c(C3OCC(O)C(O)C3O)c(O)c(C3OC(CO)C(O)C(O)C3O)c(O)c12 (stereo not drawn),NF-kB SEAP reporter activity,RAW-Dual [1]; [4],1.02
same,NF-kB SEAP reporter activity,RAW-Dual [1]; [5],1.05
CCn1cc(-c2cccc(C(F)(F)F)c2)c2sc(C(=N)NC3CCS(=O)(=O)CC3)cc2c1=O,NF-kB SEAP reporter activity,RAW-Dual [1]; [10],1.33
same,NF-kB SEAP reporter activity,RAW-Dual [1]; [9],2.16
CCn1cc(-c2cccc(C(F)(F)F)c2)c2sc(C(=N)NC3CCS(=O)(=O)CC3)cc2c1=O (library stock concentration (final ~1000-fold dilution): 10 mM),NF-kB SEAP reporter activity,RAW-Dual [3]; agonist: LPS (TLR4) 0.1 ug/mL,3.13
same,NF-kB SEAP reporter activity,RAW-Dual [3]; [6],0.721
same,NF-kB SEAP reporter activity,RAW-Dual [3]; [7],1.15
same,NF-kB SEAP reporter activity,RAW-Dual [3]; [8],1.12
CCCNC(=O)C1OC1C(=O)NC(C(=O)N1CCCC1C(=O)OC)C(C)CC (stereo not drawn),NF-kB SEAP reporter activity,RAW-Dual [1]; [4],0.821
same,NF-kB SEAP reporter activity,RAW-Dual [1]; [5],1.04
CCCNC(=O)C1OC1C(=O)NC(C(=O)N1CCCC1C(=O)OC)C(C)CC (stereo not drawn) (library stock concentration (final ~1000-fold dilution): 10 mM),NF-kB SEAP reporter activity,RAW-Dual [2]; agonist: LPS (TLR4) 0.1 ug/mL,1.06
same,NF-kB SEAP reporter activity,RAW-Dual [2]; [6],0.881
same,NF-kB SEAP reporter activity,RAW-Dual [2]; [7],0.854
same,NF-kB SEAP reporter activity,RAW-Dual [2]; [8],0.799
Cl.NCCOCCOCCNC(=O)Cc1ccc(Nc2nc(NCc3ccc(F)cc3)nc(NCC3CCCCC3)n2)cc1,NF-kB SEAP reporter activity,RAW-Dual [1]; [10],1.05
same,NF-kB SEAP reporter activity,RAW-Dual [1]; [9],1.59
Cl.NCCOCCOCCNC(=O)Cc1ccc(Nc2nc(NCc3ccc(F)cc3)nc(NCC3CCCCC3)n2)cc1 (library stock concentration (final ~1000-fold dilution): 10 mM),NF-kB SEAP reporter activity,RAW-Dual [3]; agonist: LPS (TLR4) 0.1 ug/mL,0.643
same,NF-kB SEAP reporter activity,RAW-Dual [3]; [6],0.852
same,NF-kB SEAP reporter activity,RAW-Dual [3]; [7],0.738
same,NF-kB SEAP reporter activity,RAW-Dual [3]; [8],0.911
